Results: PubChem BioAssay
The source made the active and inactive calls.

Tests used:
[1] = optical density shifts of acrAB sulA E. coli – strain DRC41, OD650, 48 h, E. coli filamentation inducer project, primary screen (AID 1152); details: higher = more signal, called active from +8 up or from −8 down;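 note: E. coli MC1000 strain DRC41 lacking acrAB efflux pump and sulA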
[2] = probe aLefty1 binding on compound microarray – biochemical, small-molecule microarray, 635/667 nm fluorescence, primary screen (AID 1153); details: higher = more signal;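 note: score merges spot fluorescence with signal-to-noise ratio from the scanned slide images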
[3] = plasmodial surface anion channel blockers, osmotic lysis – cell-based, P. falciparum Indochina, OD700, 1 h, primary screen (AID 1154); details: P. falciparum Indochina infected RBC osmotic lysis, higher = more signal, called active from +8 up or from −8 down
[4] = plasmodial surface anion channel blockers, osmotic lysis – cell-based, P. falciparum Indochina, OD700, 2 h, primary screen (AID 1155);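 note: lysis reports solute entry through the parasite surface anion channel PSAC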; details: P. falciparum Indochina infected erythrocytes, higher = more signal, called active from +8 up or from −8 down
[5] = changes in parasitized red cell lysis, either direction – P. falciparum Indochina, OD700, 3 h, PSAC antagonist project, primary screen (AID 1156); details: P. falciparum-infected erythrocytes, osmotic lysis, higher = more signal, called active from +8 up or from −8 down
[6] = plasmodial surface anion channel blockers, osmotic lysis – cell-based, P. falciparum Indochina, OD700, 18 h, primary screen (AID 1157); details: P. falciparum Indochina infected erythrocytes, osmotic lysis OD700, 18 h; higher = more signal, called active from +8 up or from −8 down
[7] = S6 kinase pathway phospho-S6 level changes – cell-based, A549, cytoblot, luminescence, serum-stimulated, primary screen (AID 1158); details: 5 h, higher = more signal;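 note: serum-stimulated A549 lung adenocarcinoma cells; signal is phosphorylated S6 detected by cytoblot immunostaining with HRP secondary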
[8] = biological target: NADPH oxidase 2 (Homo sapiens) (UniProt P04839); test: compounds shifting NOX2 Amplex Red fluorescence – cell-based, HEK293-NOX2, PMA-stimulated, NOX inhibitor project, primary screen (AID 1159); details: 45 min, higher = more signal, called active from +8 up or from −8 down; note: test concentration not given here
[9] = biological target: NADPH oxidase 4 (Homo sapiens) (UniProt Q9NPH5); test: compounds shifting NOX4 Amplex Red fluorescence – cell-based, HEK293-NOX4, tetracycline-induced, NOX inhibitor project, primary screen (AID 1160); details: HEK293-NOX4, Amplex Red H2O2 fluorescence, 45 min; higher = more signal, called active from +8 up or from −8 down
[10] = biological target: NADPH oxidase 5 (Homo sapiens) (UniProt Q96PH1); test: compounds shifting NOX5 Amplex Red fluorescence – cell-based, HEK293-NOX5, NOX inhibitor project, primary screen (AID 1161); details: HEK293-NOX5, ionomycin, 45 min, higher = more signal
[11] = compound effects on lung adenocarcinoma cell viability – A549, calcein-AM fluorescence, 48 h, basal, profiling panel (AID 1162); details: higher = more signal; note: test concentration not given here
[12] = compound effects on differentiated 3T3-L1 adipocyte viability – cell-based, 3T3-L1 adipocytes, calcein-AM fluorescence, 48 h, basal, profiling panel (AID 1163); details: 3T3-L1 adipocytes viability, higher = more signal; note: test concentration not given here
[13] = compound effects on hepatocellular carcinoma cell viability – HepG2, calcein-AM fluorescence, 48 h, basal, profiling panel (AID 1164); details: higher = more signal; note: test concentration not given here
[14] = compound effects on multiple myeloma cell viability – MM1S, calcein-AM fluorescence, 48 h, basal, profiling panel (AID 1165); details: higher = more signal;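 note: viability of MM1S multiple myeloma cells under basal unstimulated conditions; test concentration not given here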
[15] = calcein-AM signal in unstimulated myeloma cells – cell-based, calcein-AM fluorescence, 48 h, PK04 Diversity Set, profiling panel (AID 1166); details: RPMI8226 myeloma viability, higher = more signal;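 note: cells grown under basal conditions without added stimulus; test concentration not given here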
[16] = JC-1 mitochondrial signal, unstimulated HepG2 cells – cell-based, JC-1 fluorescence, 24 h, 100 nL compound, profiling panel (AID 1167); details: HepG2 mitochondrial potential, higher = more signal; note: test concentration not given here
[17] = JC-1 mitochondrial signal, unstimulated adipocytes – cell-based, JC-1 fluorescence, 3T3-L1 adipocytes, 24 h, 100 nL compound, profiling panel (AID 1168); details: JC-1 mitochondrial fluorescence, higher = more signal, called active from +8 up or from −8 down; note: test concentration not given here
[18] = JC-1 mitochondrial signal, unstimulated myeloma cells – cell-based, JC-1 fluorescence, RPMI8226, 24 h, 100 nL compound, profiling panel (AID 1169); details: JC-1 mitochondrial potential fluorescence, higher = more signal; note: test concentration not given here
[19] = JC-1 mitochondrial signal, unstimulated MM1S myeloma – cell-based, JC-1 fluorescence, 24 h, 100 nL compound, profiling panel (AID 1170); details: MM1S mitochondrial potential, higher = more signal; note: test concentration not given here
[20] = resazurin metabolic signal in A549 cells – cell-based, resazurin fluorescence, 24 h, PK04 Diversity Set, profiling panel (AID 1171); details: A549 viability, higher = more signal, called active from +8 up or from −8 down; note: test concentration not given here

NADPH oxidase 4 (Homo sapiens), sequence (Q9NPH5 whole entry, looked up): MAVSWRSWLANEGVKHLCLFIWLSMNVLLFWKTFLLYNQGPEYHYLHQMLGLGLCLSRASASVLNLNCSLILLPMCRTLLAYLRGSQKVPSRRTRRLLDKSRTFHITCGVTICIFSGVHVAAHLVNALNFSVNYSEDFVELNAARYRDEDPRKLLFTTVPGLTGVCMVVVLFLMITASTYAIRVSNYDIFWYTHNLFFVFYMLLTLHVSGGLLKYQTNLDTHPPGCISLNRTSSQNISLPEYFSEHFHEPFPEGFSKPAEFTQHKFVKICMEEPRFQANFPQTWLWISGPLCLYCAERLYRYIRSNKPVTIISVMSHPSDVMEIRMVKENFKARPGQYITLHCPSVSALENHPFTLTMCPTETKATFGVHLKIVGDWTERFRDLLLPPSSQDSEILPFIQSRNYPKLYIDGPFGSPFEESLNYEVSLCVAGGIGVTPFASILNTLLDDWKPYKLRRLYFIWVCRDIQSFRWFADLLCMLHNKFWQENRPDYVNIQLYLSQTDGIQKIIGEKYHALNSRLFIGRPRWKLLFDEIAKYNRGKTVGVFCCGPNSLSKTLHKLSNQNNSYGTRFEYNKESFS
NADPH oxidase 5 (Homo sapiens), sequence (Q96PH1 whole entry, looked up): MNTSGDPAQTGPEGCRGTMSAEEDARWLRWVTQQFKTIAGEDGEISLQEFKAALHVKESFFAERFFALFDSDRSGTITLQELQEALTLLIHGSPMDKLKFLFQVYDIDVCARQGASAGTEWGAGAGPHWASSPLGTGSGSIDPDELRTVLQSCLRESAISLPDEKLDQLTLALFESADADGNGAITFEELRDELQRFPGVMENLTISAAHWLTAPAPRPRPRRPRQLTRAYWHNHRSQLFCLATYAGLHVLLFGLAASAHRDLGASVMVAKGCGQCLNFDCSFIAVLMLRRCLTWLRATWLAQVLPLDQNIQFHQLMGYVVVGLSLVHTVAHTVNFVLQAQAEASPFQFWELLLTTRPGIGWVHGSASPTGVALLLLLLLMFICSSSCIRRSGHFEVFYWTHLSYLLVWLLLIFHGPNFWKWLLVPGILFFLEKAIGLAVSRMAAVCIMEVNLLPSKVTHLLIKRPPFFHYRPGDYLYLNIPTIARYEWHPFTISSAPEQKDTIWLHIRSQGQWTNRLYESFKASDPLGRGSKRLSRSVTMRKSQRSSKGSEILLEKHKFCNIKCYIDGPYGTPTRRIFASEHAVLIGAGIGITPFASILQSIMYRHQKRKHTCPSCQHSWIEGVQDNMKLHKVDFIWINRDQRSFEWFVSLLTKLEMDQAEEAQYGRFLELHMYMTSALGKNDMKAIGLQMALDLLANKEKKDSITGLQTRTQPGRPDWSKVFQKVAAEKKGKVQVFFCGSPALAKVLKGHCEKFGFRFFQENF
NADPH oxidase 2 (Homo sapiens), sequence (P04839 whole entry, looked up): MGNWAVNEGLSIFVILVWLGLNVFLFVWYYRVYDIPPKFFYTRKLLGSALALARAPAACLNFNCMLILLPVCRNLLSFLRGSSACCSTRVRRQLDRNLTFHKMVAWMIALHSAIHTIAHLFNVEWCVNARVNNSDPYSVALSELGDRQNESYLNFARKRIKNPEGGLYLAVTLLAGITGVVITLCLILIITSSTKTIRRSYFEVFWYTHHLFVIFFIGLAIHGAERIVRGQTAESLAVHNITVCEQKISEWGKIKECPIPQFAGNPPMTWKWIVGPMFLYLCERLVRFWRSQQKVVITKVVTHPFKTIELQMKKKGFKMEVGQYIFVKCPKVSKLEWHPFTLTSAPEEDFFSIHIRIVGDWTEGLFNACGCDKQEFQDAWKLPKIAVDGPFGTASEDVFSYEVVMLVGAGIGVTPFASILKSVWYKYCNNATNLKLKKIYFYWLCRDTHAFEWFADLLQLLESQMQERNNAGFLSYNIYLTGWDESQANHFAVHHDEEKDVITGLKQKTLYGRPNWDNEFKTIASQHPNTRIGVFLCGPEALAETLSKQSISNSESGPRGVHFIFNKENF

[N-]=[N+]=Nc1ccccc1C[C@]1(C(=O)NCCN2CCOCC2)N=C(c2ccc(OCCCO)cc2)O[C@H]1c1ccccc1
z-score [1]: 0.0623 (inactive)
composite z-score [2]: 0.728
z-score [3]: 14.1 (active)
z-score [4]: 1.53 (inactive)
z-score [5]: 1.37 (inactive)
z-score [6]: 0.766 (inactive)
z-score [7]: -0.0135
z-score [8]: -1.92 (inactive)
z-score [9]: 0.0642 (inactive)
z-score [10]: -1.32
z-score [11]: -0.0454
z-score [12]: 0.0937
z-score [13]: -0.256
z-score [14]: -0.0793
z-score [15]: -0.26
z-score [16]: 0.771
z-score [17]: 0.00214 (inactive)
z-score [18]: -0.309
z-score [19]: -0.777
z-score [20]: 1.24 (inactive)

CN(C)C(=O)[C@@]1(CCC(=O)OC(C)(C)C)N=C(c2ccc(OCCCO)cc2)O[C@H]1c1ccccc1
z-score [1]: -0.249 (inactive)
composite z-score [2]: 0.986
z-score [3]: 15.9 (active)
z-score [4]: 1 (inactive)
z-score [5]: 1.34 (inactive)
z-score [6]: -0.976 (inactive)
z-score [7]: 0.837
z-score [8]: -2.81 (inactive)
z-score [9]: -0.618 (inactive)
z-score [10]: -0.698
z-score [11]: -0.211
z-score [12]: 0.687
z-score [13]: -0.517
z-score [14]: 0.301
z-score [15]: -1.48
z-score [16]: 0.26
z-score [17]: -0.58 (inactive)
z-score [18]: -1
z-score [19]: 0.279
z-score [20]: 0.107 (inactive)

CC(C)(C)N1CC=CC23O[C@@H]4/C=C\CCCOC(=O)C4[C@H]2C(=O)N(CCO)[C@@H]3C1=O (stereo not given in full)
z-score [1]: 0.583 (inactive)
composite z-score [2]: -0.552
z-score [3]: 0.806 (inactive)
z-score [4]: 1.01 (inactive)
z-score [5]: 0.17 (inactive)
z-score [6]: 0.603 (inactive)
z-score [7]: -0.495
z-score [8]: 1.58 (inactive)
z-score [9]: 0.0377 (inactive)
z-score [10]: 2.17
z-score [11]: -0.612
z-score [12]: 1.15
z-score [13]: -0.664
z-score [14]: 0.889
z-score [15]: -0.689
z-score [16]: -0.388
z-score [17]: -0.79 (inactive)
z-score [18]: -0.0669
z-score [19]: 1.11
z-score [20]: -0.876 (inactive)

Cc1ccccc1C(O)C1C=CC2C(=O)N(C)C(=O)C2N1N1CCCCC1 (stereo not given)
z-score [1]: -1.52 (inactive)
composite z-score [2]: 0.563
z-score [3]: 0.234 (inactive)
z-score [4]: 0.479 (inactive)
z-score [5]: 0.126 (inactive)
z-score [6]: 1.02 (inactive)
z-score [7]: -0.467
z-score [8]: -0.182 (inactive)
z-score [9]: 0.0457 (inactive)
z-score [10]: -1.46
z-score [11]: -0.578
z-score [12]: -1.18
z-score [13]: -0.979
z-score [14]: -0.587
z-score [15]: -0.436
z-score [16]: -1.64
z-score [17]: -1.01 (inactive)
z-score [18]: 0.207
z-score [19]: 0.201
z-score [20]: -0.464 (inactive)

N#Cc1ccc(NN2C(C(O)C3CCCCC3)C=CC3C(=O)N(c4ccccc4)C(=O)C32)cc1 (stereo not given)
z-score [1]: -1.35 (inactive)
composite z-score [2]: 0.545
z-score [3]: 13.2 (active)
z-score [4]: 2.67 (inactive)
z-score [5]: 3.79 (inactive)
z-score [6]: 1.49 (inactive)
z-score [7]: -0.911
z-score [8]: -2.02 (inactive)
z-score [9]: -3.88 (inactive)
z-score [10]: -3.01
z-score [11]: -0.669
z-score [12]: -0.515
z-score [13]: 0.595
z-score [14]: -0.185
z-score [15]: -0.32
z-score [16]: -2.19
z-score [17]: -2.17 (inactive)
z-score [18]: 0.234
z-score [19]: 0.318
z-score [20]: -0.609 (inactive)

C=CC[C@]1(C(=O)N2CCOCC2)N=C(c2ccc(OCCCO)cc2)O[C@H]1c1ccccc1
z-score [1]: 0.104 (inactive)
composite z-score [2]: 0.302
z-score [3]: 11.3 (active)
z-score [4]: 1.09 (inactive)
z-score [5]: 0.492 (inactive)
z-score [6]: 0.471 (inactive)
z-score [7]: -0.0044
z-score [8]: -1.59 (inactive)
z-score [9]: 0.486 (inactive)
z-score [10]: -0.921
z-score [11]: -0.211
z-score [12]: 0.117
z-score [13]: -0.539
z-score [14]: -1.11
z-score [15]: -2.07
z-score [16]: -0.0158
z-score [17]: -0.0689 (inactive)
z-score [18]: -0.326
z-score [19]: -0.577
z-score [20]: 1.39 (inactive)

[N-]=[N+]=NCc1ccccc1C[C@@]1(C(=O)N2CCOCC2)N=C(c2ccc(OCCCO)cc2)O[C@@H]1c1ccccc1CN=[N+]=[N-]
z-score [1]: 0.562 (inactive)
composite z-score [2]: 0.429
z-score [3]: 28.2 (active)
z-score [4]: 21.5 (active)
z-score [5]: 3.05 (inactive)
z-score [6]: 5.86 (inactive)
z-score [7]: 0.0883
z-score [8]: -1 (inactive)
z-score [9]: 1.26 (inactive)
z-score [10]: 1.08
z-score [11]: 0.052
z-score [12]: -0.19
z-score [13]: 1.29
z-score [14]: -0.757
z-score [15]: -2.91
z-score [16]: 0.883
z-score [17]: 0.612 (inactive)
z-score [18]: -0.997
z-score [19]: -1.15
z-score [20]: -1.46 (inactive)

CC(C)=CCCC(C)=CC(O)C1C=CC2C(=O)N(c3ccccc3)C(=O)C2N1Nc1ccccc1 (stereo not given)
z-score [1]: -1.8 (inactive)
composite z-score [2]: 0.805
z-score [3]: 1.37 (inactive)
z-score [4]: 1.4 (inactive)
z-score [5]: 1.09 (inactive)
z-score [6]: 1.27 (inactive)
z-score [7]: -1.29
z-score [8]: -1.26 (inactive)
z-score [9]: -4.03 (inactive)
z-score [10]: -2.54
z-score [11]: -0.846
z-score [12]: -1.34
z-score [13]: -0.731
z-score [14]: -1.77
z-score [15]: -1.02
z-score [16]: -2
z-score [17]: 0.224 (inactive)
z-score [18]: -0.222
z-score [19]: -0.236
z-score [20]: -0.518 (inactive)
